Records with an inconclusive call do not appear. Calls of active or inactive are those of the source. Rule for the calls, unless noted: active = hit-call score of the fitted dose curve at least 0.9, where 1 is the maximum; inactive = score below 0.9.
What was measured:
[1] = ATG_M_06_TRANS: Attagene TRANS-FACTORIAL HepG2 Assay for M06 Transcription Factor (Internal Marker) (AID 2282983; active = hit-call score of the fitted dose curve at least 0.9, where 1 is the maximum); conditions: HepG2 Attagene TRANS M06 internal marker reporter
Method in brief: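 mRNA levels of a reporter transcript, quantified as FAM fluorescence on capillary electrophoresis, served as readout. HepG2 cells expressing exogenous GAL4-chimera reporter constructs were exposed for 24 h. Gain of signal over DMSO was evaluated.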

[2] = biological target: Transcriptional activator Myb (Homo sapiens) (UniProt P10242); assay: ATG_Myb_CIS: Attagene CIS-FACTORIAL HepG2 Assay for human Myeloblastosis (Myb) Proto-Oncogene Transcription Factor (AID 2282986); conditions: HepG2 Attagene CIS-FACTORIAL Myb reporter transcription; actives raise or lower the signal
Method in brief: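 In this HepG2 transient-transfection format, cis-regulated reporter mRNA is quantified 24 h post-dosing by RT-PCR with capillary electrophoresis, fitted bidirectionally to DMSO baseline.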

[3] = biological target: Nuclear respiratory factor 1 (Homo sapiens) (UniProt Q16656); assay: ATG_NRF1_CIS: Attagene CIS-FACTORIAL HepG2 Assay for human Nuclear Respiratory Factor 1 (NRF1) Orphan Gene (AID 2282987); conditions: HepG2 NRF1 cis-element reporter, Attagene multiplex; actives raise or lower the signal
Method in brief: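 Using DMSO as baseline, gain- or loss-of-signal was fitted for reporter mRNA levels in HepG2 cells transiently transfected with cis-regulated reporter units. Samples were taken 24 h after dosing and read by RT-PCR with capillary electrophoresis.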

[4] = ATG_NFI_CIS: Attagene CIS-FACTORIAL HepG2 Assay for human Nuclear Factor I (NFI) (AID 2282989); conditions: HepG2 cis-regulatory reporter, NFI response element transcription; actives raise or lower the signal
Method in brief: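 After transient transfection of HepG2 with cis-promoter reporter constructs and 24 h dosing, RNA is reverse-transcribed, amplified, 6-FAM end-labelled and HpaI-digested before capillary analysis. Bidirectional curve fitting against DMSO.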

[5] = ATG_Oct_MLP_CIS: Attagene CIS-FACTORIAL HepG2 Assay for human Octamer-Binding Transcription Factor (Oct) (AID 2282993); conditions: HepG2 Attagene cis-factorial Oct reporter, mRNA; actives raise or lower the signal
Method in brief: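 Cells of the HepG2 line express promoter-controlled reporter sequences whose mRNA levels, after 24 h treatment, are measured by RT-PCR and capillary electrophoresis. Increases and decreases are scored relative to DMSO.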

[6] = biological target: Cellular tumor antigen p53 (Homo sapiens) (UniProt P04637); assay: ATG_p53_CIS: Attagene CIS-FACTORIAL HepG2 Assay for human p53 Transcription Factor (AID 2282994); conditions: HepG2 p53 cis-element reporter, Attagene mRNA; actives raise or lower the signal
Method in brief: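 In HepG2 cells, reporter transcription units under cis-regulatory promoters were transiently introduced. Following 24 h treatment, RNA was processed to labelled, digested cDNA fragments read by capillary electrophoresis; fitting was bidirectional versus DMSO.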

[7] = BSK_3C_uPAR: BioMAP Diversity Plus: 3C Assay for Urokinase-type plasminogen activator receptor (uPAR) Biomarker Activity (AID 2282998); conditions: BioMAP 3C HUVEC, uPAR biomarker ELISA; actives raise or lower the signal
Method in brief: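 Endothelial primary cells of human umbilical vein origin received test chemical; 24 h later uPAR was assayed by ELISA. Fitting was bidirectional, DMSO as negative control.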

[8] = biological target: human Peroxisome Proliferator-activated Receptor alpha (PPARa), PPARA (gene 5465) (UniProt Q07869); assay: ATG_PPARa_TRANS: Attagene TRANS-FACTORIAL HepG2 Assay for human Peroxisome Proliferator-activated Receptor alpha (PPARa) (AID 2283001; active = hit-call score of the fitted dose curve at least 0.9, where 1 is the maximum)
Method in brief: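 Cells (HepG2) are transfected with multiple reporter transcription units, exposed to chemical for 24 h, then total RNA is reverse-transcribed and amplified. Labelled products are quantified by capillary electrophoresis; induction is referenced to DMSO.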

[9] = biological target: human Peroxisome Proliferator-activated Receptor delta (PPARd), PPARD (gene 5467) (UniProt Q03181); assay: ATG_PPARd_TRANS: Attagene TRANS-FACTORIAL HepG2 Assay for human Peroxisome Proliferator-activated Receptor delta (PPARd) (AID 2283002; active = hit-call score of the fitted dose curve at least 0.9, where 1 is the maximum)
Method in brief: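 HepG2 cells transiently transfected with multiplexed GAL4-UAS reporter units and exogenous chimeric NR-Gal4 proteins; 24 h compound exposure. Reporter mRNA measured by RT-PCR, 6-FAM labelling, HpaI digestion and capillary electrophoresis; gain of signal versus DMSO.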

[10] = biological target: Nuclear receptor subfamily 4 group A member 2 (Homo sapiens) (UniProt P43354); assay: ATG_NURR1_TRANS: Attagene TRANS-FACTORIAL HepG2 Assay for human Nuclear Receptor Related Protein 1 (NURR1) (AID 2282985; active = hit-call score of the fitted dose curve at least 0.9, where 1 is the maximum); conditions: HepG2 Attagene TRANS reporter, mRNA readout
Method in brief: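 Chimeric NR-Gal4 fusion activity measured in HepG2 after 24 h treatment. Reporter transcripts detected by RT-PCR and capillary electrophoresis fluorescence; positive-direction curve fitting against DMSO.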

[11] = ATG_NF_kB_CIS: Attagene CIS-FACTORIAL HepG2 Assay for human Nuclear Factor Kappa B (NF-kB) (AID 2282991); conditions: HepG2 Attagene cis-factorial NF-kB reporter mRNA; actives raise or lower the signal
Method in brief: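 Endpoint from a 52-component multiplexed HepG2 reporter panel: cis-regulated transcription units transiently transfected, 24 h dosing, reporter mRNA quantified by RT-PCR and capillary electrophoresis, scored as increase or decrease against DMSO.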

[12] = biological target: Hepatocyte nuclear factor 4-alpha (Homo sapiens) (UniProt P41235); assay: ATG_HNF4a_TRANS: Attagene TRANS-FACTORIAL HepG2 Assay for human Hepatocyte Nuclear Factor 4 alpha (HNF4a) (AID 2282982; active = hit-call score of the fitted dose curve at least 0.9, where 1 is the maximum); conditions: HepG2 HNF4a transactivation reporter, mRNA readout
Method in brief: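 In this trans-factorial format, a chimeric HNF4a-GAL4 fusion drives a GAL4-UAS reporter in transfected HepG2 liver cells. After 24 h treatment, reporter mRNA induction is measured by RT-PCR with capillary electrophoresis, relative to DMSO.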

[13] = biological target: Myc proto-oncogene protein (Homo sapiens) (UniProt P01106); assay: ATG_Myc_CIS: Attagene CIS-FACTORIAL HepG2 Assay for human Myelocytomatosis (Myc) Proto-Oncogene Transcription Factor (AID 2282990); conditions: HepG2, Attagene cis-reporter transcription factor activity; actives raise or lower the signal
Method in brief: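 HepG2 cells transiently transfected with multiple cis-promoter-driven reporter transcription units, so endogenous TF activity is read. After 24 h compound exposure, reporter mRNA was quantified by RT-PCR, 6-FAM labelling, HpaI digestion and capillary electrophoresis; bidirectional fit versus DMSO.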

[14] = ATG_NRF2_ARE_CIS: Attagene CIS-FACTORIAL HepG2 Assay for human Nuclear Factor Erythroid 2 Related Factor 2 (NFR2) response to Antioxidant Response Elements (ARE) (AID 2282992); conditions: HepG2 Attagene ARE/NRF2 reporter, transcription factor activity; actives raise or lower the signal
Method in brief: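 Using transiently transfected HepG2 cells exposed for 24 h, reporter mRNA levels were determined by RT-PCR with fluorescent primer extension and capillary electrophoresis, analysed for gain or loss of signal against DMSO.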

[15] = BSK_3C_TissueFactor: BioMAP Diversity Plus: 3C Assay for Tissue Factor Biomarker Activity (AID 2282997); conditions: BioMAP 3C HUVEC, tissue factor biomarker readout; actives raise or lower the signal
Method in brief: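 Tissue Factor measured by ELISA, 24 h after treatment of primary HUVEC in the BioMAP 3C setting.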

[16] = BSK_3C_VCAM1: BioMAP Diversity Plus: 3C Assay for Vascular cell adhesion molecule 1 (VCAM1) Biomarker Activity (AID 2282999); conditions: BioMAP 3C HUVEC, VCAM1 ELISA, cytokine-stimulated; actives raise or lower the signal
Method in brief: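 Vascular primary endothelium (human umbilical vein) was exposed to chemicals and assayed 24 h later. VCAM-1 levels came from ELISA, with DMSO serving as baseline for bidirectional fitting.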

[17] = BSK_4H_Eotaxin3: BioMAP Diversity Plus: 4H Assay for Eotaxin 3 Biomarker Activity (AID 2283000); conditions: primary human endothelial cells (HUVEC); actives raise or lower the signal
Method in brief: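 Eotaxin-3 (CCL26) levels were measured by ELISA in HUVEC primary cultures 24 h post-dosing. Gain or loss of signal was fitted in both directions, with DMSO serving as baseline and negative control.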

[18] = ATG_M_32_TRANS: Attagene TRANS-FACTORIAL HepG2 Assay for M32 Transcription Factor (Internal Marker) (AID 2282984; active = hit-call score of the fitted dose curve at least 0.9, where 1 is the maximum;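 note: transcript level of a background control reporter unit measured by RT-PCR and capillary electrophoresis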); conditions: HepG2 Attagene TRANS M32 internal marker reporter
Method in brief: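 After 24 h dosing of transfected HepG2 cells, total RNA was reverse-transcribed, reporter sequences PCR-amplified, 6-FAM labelled by primer extension and HpaI-digested before capillary electrophoresis. Signal increase over DMSO was fitted.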

Measured: AC50

Myc proto-oncogene protein (Homo sapiens), sequence (P01106 whole entry, looked up): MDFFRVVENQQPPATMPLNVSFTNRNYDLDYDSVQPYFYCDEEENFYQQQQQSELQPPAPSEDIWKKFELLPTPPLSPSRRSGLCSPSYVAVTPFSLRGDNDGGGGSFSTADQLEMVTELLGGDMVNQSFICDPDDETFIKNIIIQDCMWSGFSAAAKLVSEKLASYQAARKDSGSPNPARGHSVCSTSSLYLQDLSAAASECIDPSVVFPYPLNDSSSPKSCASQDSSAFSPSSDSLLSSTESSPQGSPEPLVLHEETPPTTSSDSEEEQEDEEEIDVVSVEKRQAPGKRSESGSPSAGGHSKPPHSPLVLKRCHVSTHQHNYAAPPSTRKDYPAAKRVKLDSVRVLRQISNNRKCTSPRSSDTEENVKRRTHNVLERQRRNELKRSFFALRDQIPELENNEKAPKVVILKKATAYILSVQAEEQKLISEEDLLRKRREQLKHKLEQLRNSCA
Nuclear receptor subfamily 4 group A member 2 (Homo sapiens), sequence (P43354 whole entry, looked up, the tested form may be a part): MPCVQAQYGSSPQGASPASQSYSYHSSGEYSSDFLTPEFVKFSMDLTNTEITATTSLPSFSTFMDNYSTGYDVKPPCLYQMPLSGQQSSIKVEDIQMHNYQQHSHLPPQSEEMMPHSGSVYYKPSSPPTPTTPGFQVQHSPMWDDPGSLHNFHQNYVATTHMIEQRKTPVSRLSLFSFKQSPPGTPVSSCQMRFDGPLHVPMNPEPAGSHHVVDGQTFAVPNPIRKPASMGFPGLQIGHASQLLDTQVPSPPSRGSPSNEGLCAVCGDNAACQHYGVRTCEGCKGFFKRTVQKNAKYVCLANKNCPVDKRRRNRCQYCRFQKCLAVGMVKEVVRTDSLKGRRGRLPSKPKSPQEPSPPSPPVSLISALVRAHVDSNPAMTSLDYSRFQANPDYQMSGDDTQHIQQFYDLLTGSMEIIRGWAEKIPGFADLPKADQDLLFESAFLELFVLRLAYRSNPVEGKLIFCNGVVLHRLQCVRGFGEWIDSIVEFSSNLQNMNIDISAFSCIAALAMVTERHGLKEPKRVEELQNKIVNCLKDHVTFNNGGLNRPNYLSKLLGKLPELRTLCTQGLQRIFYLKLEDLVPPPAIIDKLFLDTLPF
Nuclear respiratory factor 1 (Homo sapiens), sequence (Q16656 whole entry, looked up): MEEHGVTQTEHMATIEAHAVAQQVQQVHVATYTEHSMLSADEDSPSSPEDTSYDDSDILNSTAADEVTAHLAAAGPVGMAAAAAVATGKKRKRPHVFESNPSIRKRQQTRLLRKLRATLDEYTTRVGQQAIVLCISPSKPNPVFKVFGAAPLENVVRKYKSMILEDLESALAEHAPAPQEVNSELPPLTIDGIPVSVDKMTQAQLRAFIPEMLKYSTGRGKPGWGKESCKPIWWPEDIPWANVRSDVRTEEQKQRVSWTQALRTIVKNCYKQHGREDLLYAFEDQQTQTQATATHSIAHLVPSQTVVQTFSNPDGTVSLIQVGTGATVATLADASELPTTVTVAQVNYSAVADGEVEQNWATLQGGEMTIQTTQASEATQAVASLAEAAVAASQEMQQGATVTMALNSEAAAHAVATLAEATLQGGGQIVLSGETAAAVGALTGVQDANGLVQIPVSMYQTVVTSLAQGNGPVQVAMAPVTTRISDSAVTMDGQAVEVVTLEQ
human Peroxisome Proliferator-activated Receptor alpha (PPARa), PPARA (gene 5465), sequence (Q07869 whole entry, looked up): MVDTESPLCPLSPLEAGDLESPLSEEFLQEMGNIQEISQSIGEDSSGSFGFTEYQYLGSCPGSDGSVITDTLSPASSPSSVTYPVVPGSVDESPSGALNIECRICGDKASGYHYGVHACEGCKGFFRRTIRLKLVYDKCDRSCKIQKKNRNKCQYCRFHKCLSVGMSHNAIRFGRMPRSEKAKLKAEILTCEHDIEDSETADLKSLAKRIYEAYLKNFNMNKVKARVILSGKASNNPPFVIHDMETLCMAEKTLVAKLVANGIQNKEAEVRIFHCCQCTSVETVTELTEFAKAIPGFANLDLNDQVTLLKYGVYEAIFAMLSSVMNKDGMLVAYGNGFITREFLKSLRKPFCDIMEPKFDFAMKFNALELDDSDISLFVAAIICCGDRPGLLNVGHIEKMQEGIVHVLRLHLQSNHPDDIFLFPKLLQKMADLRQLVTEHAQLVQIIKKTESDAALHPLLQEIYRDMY
Cellular tumor antigen p53 (Homo sapiens), sequence (P04637 whole entry, looked up, the tested form may be a part): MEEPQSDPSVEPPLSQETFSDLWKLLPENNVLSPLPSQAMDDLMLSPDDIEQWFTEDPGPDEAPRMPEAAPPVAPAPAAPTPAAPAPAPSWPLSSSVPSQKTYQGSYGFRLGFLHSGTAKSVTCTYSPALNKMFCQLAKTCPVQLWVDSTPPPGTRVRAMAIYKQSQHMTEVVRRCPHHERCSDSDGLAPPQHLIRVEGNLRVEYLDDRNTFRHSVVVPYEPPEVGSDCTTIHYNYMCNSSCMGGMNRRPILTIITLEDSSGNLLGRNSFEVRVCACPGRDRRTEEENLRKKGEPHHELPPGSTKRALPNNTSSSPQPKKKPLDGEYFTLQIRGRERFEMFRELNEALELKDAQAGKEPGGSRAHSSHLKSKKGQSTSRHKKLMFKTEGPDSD
Transcriptional activator Myb (Homo sapiens), sequence (P10242 whole entry, looked up): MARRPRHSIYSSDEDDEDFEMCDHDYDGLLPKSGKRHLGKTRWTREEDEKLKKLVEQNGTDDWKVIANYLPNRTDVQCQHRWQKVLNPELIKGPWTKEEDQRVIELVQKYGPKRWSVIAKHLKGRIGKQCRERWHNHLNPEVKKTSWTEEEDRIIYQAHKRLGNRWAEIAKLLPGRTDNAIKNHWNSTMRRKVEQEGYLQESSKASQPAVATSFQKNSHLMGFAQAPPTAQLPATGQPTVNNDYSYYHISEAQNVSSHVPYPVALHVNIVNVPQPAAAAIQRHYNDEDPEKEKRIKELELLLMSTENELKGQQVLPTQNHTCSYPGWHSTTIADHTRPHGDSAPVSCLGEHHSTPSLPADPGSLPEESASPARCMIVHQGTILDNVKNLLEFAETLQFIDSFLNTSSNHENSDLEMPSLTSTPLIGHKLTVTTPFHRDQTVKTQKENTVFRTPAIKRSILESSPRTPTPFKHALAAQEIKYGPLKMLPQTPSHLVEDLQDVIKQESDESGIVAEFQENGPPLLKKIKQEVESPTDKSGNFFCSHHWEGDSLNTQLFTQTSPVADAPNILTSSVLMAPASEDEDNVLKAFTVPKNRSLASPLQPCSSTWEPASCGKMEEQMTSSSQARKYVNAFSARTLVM
human Peroxisome Proliferator-activated Receptor delta (PPARd), PPARD (gene 5467), sequence (Q03181 whole entry, looked up, the tested form may be a part): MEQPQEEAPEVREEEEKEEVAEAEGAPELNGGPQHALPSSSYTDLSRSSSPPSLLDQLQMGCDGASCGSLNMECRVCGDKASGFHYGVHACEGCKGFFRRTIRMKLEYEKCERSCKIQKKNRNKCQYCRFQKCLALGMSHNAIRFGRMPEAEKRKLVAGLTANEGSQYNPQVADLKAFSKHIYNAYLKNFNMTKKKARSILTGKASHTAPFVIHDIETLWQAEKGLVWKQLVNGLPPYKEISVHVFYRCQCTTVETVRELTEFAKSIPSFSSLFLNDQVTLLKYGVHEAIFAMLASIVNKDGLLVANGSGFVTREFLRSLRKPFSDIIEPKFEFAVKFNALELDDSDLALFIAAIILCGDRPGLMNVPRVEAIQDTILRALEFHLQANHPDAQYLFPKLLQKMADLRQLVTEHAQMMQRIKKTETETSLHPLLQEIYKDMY
Hepatocyte nuclear factor 4-alpha (Homo sapiens), sequence (P41235 whole entry, looked up, the tested form may be a part): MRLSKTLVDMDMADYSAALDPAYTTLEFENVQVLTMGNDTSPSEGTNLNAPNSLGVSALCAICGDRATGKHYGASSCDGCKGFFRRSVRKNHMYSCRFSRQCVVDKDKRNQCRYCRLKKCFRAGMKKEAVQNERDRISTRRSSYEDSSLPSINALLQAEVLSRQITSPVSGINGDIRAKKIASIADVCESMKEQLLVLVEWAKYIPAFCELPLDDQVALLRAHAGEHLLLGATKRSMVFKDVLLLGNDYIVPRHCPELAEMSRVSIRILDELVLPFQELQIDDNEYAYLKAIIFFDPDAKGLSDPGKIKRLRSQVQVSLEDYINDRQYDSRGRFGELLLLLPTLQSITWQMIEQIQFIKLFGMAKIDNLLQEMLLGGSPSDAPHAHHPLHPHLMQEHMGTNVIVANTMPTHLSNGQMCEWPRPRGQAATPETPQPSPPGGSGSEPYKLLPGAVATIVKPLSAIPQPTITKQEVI

CCOc1cccc(C2(N3CCN(c4ccccc4)CC3)CCC(C)CC2)c1 (stereo not given)
inactive: [1] | [2] | [3] | [4] | [5] | [6] | [7] | [8] | [9]

COP(=S)(OC)SCN1C(=O)c2ccccc2C1=O
inactive: [10] | [2] | [3] | [4] | [11] | [5] | [6] | [7] | [8] | [9]

[As]#[In]
inactive: [12] | [1] | [10] | [2] | [3] | [4] | [13] | [11] | [14] | [5] | [6] | [15] | [7] | [16]

Nc1cc(Cl)cc(C(=O)O)c1Cl
inactive: [12] | [1] | [2] | [3] | [4] | [13] | [14] | [5] | [6] | [7] | [17] | [8] | [9]

CC(C)N(Cc1ccccc1)C(=O)C(C)(C)C
inactive: [10] | [2] | [3] | [4] | [13] | [11] | [5] | [6] | [15] | [7]

CC(C)COC(=O)c1ccccc1C(=O)OCC(C)C
active: [14] 36 µM | [5] 83 µM
inactive: [1] | [18] | [10] | [2] | [3] | [4] | [13] | [7] | [8]

O=C(N[C@H](c1ccccc1)[C@@H]1CN2CCC1CC2)c1c(Cl)ccc(C(F)(F)F)c1Cl
active: [14] 3.02 µM | [7] 17.7 µM
inactive: [1] | [2] | [3] | [4] | [13] | [11] | [5] | [6] | [16] | [9]

Clc1ccccc1Cl
inactive: [12] | [1] | [2] | [3] | [4] | [11] | [14] | [5] | [7] | [17] | [8]

CN(C)c1ccccc1
inactive: [1] | [2] | [3] | [4] | [5] | [6] | [7] | [16] | [17] | [8]

Cn1cc(-c2ccccc2)c(=O)c(-c2cccc(C(F)(F)F)c2)c1
inactive: [18] | [2] | [4] | [13] | [5] | [6] | [15] | [7] | [9]
active: [3] 100 µM | [11] 100 µM

Oc1ccc2ccc3cccc4ccc1c2c34
inactive: [12] | [1] | [18] | [2] | [3] | [4] | [11] | [5] | [6] | [9]
active: [15] 32.6 µM | [7] 22.3 µM | [16] 35.4 µM | [17] 28.6 µM

Cc1ccc(N)cc1
inactive: [18] | [10] | [2] | [3] | [4] | [11] | [14] | [5] | [6] | [15] | [7] | [17] | [8]

c1ccc(C2CO2)cc1 (stereo not given)
inactive: [18] | [10] | [2] | [3] | [4] | [13] | [14] | [5] | [6] | [7] | [17] | [8]
